A3A deaminase: APOBEC3A ssDNA deaminase inhibitors, primary screen, selectivity assay for APOBEC3G inhibitor project, biochemical, FAM/TAMRA oligo cleavage fluorescence | DNA dC->dU-editing enzyme APOBEC-3A (Homo sapiens), P31941 | recombinant A3A, FAM/TAMRA ssDNA deamination fluorescence | inhibition, % at 20 µM | 0.41% of 330,000 active;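 active = at least 40% inhibition at 20 µM here, with at most 30% in a related deaminase screen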;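 note: plate controls were A3A with DMSO for no effect and wells lacking A3A enzyme for full effect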
MITF TRPM1 HTS: activators of MITF-driven TRPM1 promoter reporter, primary screen, cell-based, SK-MEL-5, luciferase, single point | SK-MEL-5 TRPM1-promoter luciferase, 24 h; % of positive control, neutral wells = 0 | activation, % at 12.5 µM | 0.75% of 300,000 active;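 active = mean activation of at least 80% with every replicate also reaching 80%; inconclusive = mean reaches 80% but some replicate falls short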;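 note: 0% = neutral control wells and 100% = parthenolide positive control wells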
PHOSPHO1 block: PubChem AID 1565 | Phosphoethanolamine/phosphocholine phosphatase (Homo sapiens), Q8TCT1 | recombinant PHOSPHO1, absorbance phosphatase assay | inhibition, % at 13.3 µM | 1.1% of 290,000 active; in the data active = inhibition above about 60%
Target sequence (Q8TCT1 whole entry, looked up): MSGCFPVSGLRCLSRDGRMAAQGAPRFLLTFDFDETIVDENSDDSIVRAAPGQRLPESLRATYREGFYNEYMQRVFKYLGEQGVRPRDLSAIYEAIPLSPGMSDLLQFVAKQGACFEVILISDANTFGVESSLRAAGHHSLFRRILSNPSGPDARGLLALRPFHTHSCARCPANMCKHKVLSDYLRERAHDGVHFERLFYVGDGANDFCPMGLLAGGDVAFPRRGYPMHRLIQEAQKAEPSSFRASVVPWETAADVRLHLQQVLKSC
APOBEC3G inh: APOBEC3G DNA deaminase inhibitors, primary screen, biochemical, fluorescence, single-stranded DNA substrate, uHTS; 0.28% of 330,000 active; DNA dC->dU-editing enzyme APOBEC-3G (Homo sapiens), Q9HC16; inhibition, % at 20 µM; recombinant A3G, ssDNA deamination FAM/TAMRA fluorescence;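 active = inhibition of at least 40% at 20 µM, with no more than 30% in the related APOBEC3A deaminase screen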;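 note: plate controls were DMSO wells with A3G for no effect and wells lacking A3G enzyme for full effect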
Target sequence (Q9HC16 whole entry, looked up): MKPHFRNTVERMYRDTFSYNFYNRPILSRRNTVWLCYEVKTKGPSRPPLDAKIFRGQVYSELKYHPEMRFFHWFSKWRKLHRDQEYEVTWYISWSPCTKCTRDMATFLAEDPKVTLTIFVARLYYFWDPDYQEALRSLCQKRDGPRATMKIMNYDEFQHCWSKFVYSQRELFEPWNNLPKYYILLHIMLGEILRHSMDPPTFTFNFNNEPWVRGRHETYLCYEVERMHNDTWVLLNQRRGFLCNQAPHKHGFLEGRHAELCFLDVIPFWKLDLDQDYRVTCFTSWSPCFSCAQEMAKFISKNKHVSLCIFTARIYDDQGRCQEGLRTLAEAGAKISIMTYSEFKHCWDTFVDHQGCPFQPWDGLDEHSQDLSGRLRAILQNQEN
esBAF inh: Bmi1 luciferase reporter increase in mESCs, primary screen, esBAF inhibitor project, mouse ES cells, Bmi1 luciferase knock-in, single point. reporter increase, % at 12.5 µM. 2% of 350,000 active. 24 h; 100% = twice the neutral-well signal; in the data active = activation above about 40%; inconclusive = no clear call, values can overlap the other calls;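 note: 0% = median of the plate's neutral control wells and 100% = double that signal; a rise in the Bmi1 reporter signal indicates esBAF inhibition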
Wnt act: Wnt/beta-catenin pathway activators, primary screen, cell-based, plate reader, single point. Wnt/beta-catenin reporter cell assay, activator. 1.2% of 300,000 active. activation, % at 9.35 µM; in the data active = activation above about 30%, passing the limit was not always enough; inconclusive = no clear call, values can overlap the other calls;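 note: 0% = neutral control wells and 100% = positive control wells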
Ring1 derepress: Ring1 mRNA increase in mouse ESCs, confirmation, esBAF inhibitor project, cell-based, mouse ESC, RT-qPCR, cherry-pick. fold change at 33 µM. 550 tested, under 10 active. mouse ESC E14, Ring1 mRNA RT-qPCR fold change. shares compounds with esBAF inh. AID 743176, 2013;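 active = Ring1 gene expression raised more than 2-fold over untreated cells in both replicates at either tested dose; inconclusive = only one replicate above 2-fold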;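 note: Ring1 transcript normalised to actin housekeeping signal by TaqMan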
esBAF Fgf4 qPCR: Fgf4 mRNA decrease in mouse ESCs, confirmation, esBAF inhibitor project, cell-based, mouse ESC, RT-qPCR, cherry-pick; Fgf4 expression fold change at 33 µM; 4% of 550 active; shares compounds with esBAF inh; mouse ESC E14, Fgf4 mRNA qPCR fold change; active compounds read low; AID 743177, 2013;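 active = Fgf4 expression under 0.8 fold of control in both repeat measurements at one or both tested doses; inconclusive = under 0.8 fold in just a single repeat measurement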;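 note: Fgf4 transcript normalised to actin in duplex TaqMan qPCR; cells exposed to compound for 24 h before lysis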
esBAF Bmi1 qPCR: esBAF inhibition via Bmi1 de-repression, confirmation, cell-based, RT-qPCR, mouse ESC, single point, cherry-pick; shares compounds with esBAF inh; mouse ESE14 ES cells, Bmi1 mRNA qPCR fold; active compounds read high; fold change at 33 µM; 550 tested, under 10 active;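 active = Bmi1 expression fold change above 6 at either tested concentration, seen in replicate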;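 note: higher fold means more Bmi1 de-repression and stronger esBAF inhibition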
A549 cytotox: A549 cell cytotoxicity, cytotoxicity control, plate reader, single point, cherry-pick; 550 tested, under 10 active; AID 743188, 2013; shares compounds with esBAF inh; cell viability change % (negative = cytotoxic), % at 25 µM, hits read low; call rule not given here
HepG2 cytotox SP: HepG2 cell cytotoxicity, cytotoxicity control, plate reader, single point, cherry-pick | shares compounds with esBAF inh | activity change, negative = inhibition, % at 25 µM | active compounds read low | 4% of 550 active; in the data active = activity change below about -50%
HEK293 cytotox SP: HEK293 cell cytotoxicity, cytotoxicity control, plate reader, single point, cherry-pick. shares compounds with esBAF inh. activity change, negative = inhibition, % at 25 µM, hits read low. 3% of 550 active; in the data active = activity change below about -38%, passing the limit was not always enough
Starred values were filed as active, the others as inactive; ? = inconclusive; nt = no result given. Rows were chosen to be rich in hits. Some 3.6% of all compounds tested hit in one or more screens of this group.

SMILES | A3A deaminase | MITF TRPM1 HTS | PHOSPHO1 block | APOBEC3G inh | esBAF inh | Wnt act | Ring1 derepress | esBAF Fgf4 qPCR | esBAF Bmi1 qPCR | A549 cytotox | HepG2 cytotox SP | HEK293 cytotox SP
ClCCn1cnc2c(SCc3ccccc3)ncnc21 | nt | 138* | nt | nt | 59* | 11 | 1.1 | ? | 2.2 | -39 | -16 | -53*
Nc1nnc(-c2cccnc2)s1 | 0 | nt | 2 | 2 | -12 | 1 | nt | nt | nt | nt | nt | nt
C[C@@H]1CN([C@@H](C)CO)C(=O)c2cc(C#CC(C)(C)O)cnc2O[C@@H]1CN(C)C(=O)CC1CC1 | nt | nt | nt | nt | 1 | nt | nt | nt | nt | nt | nt | nt
O=C1CCCc2cc3c(ccc4ccccc43)cc21 | nt | 43 | nt | nt | 75* | -3 | 0.84 | 0.81 | 1.2 | -7 | -39 | 16
O=C(C[C@@H]1CC[C@H]2[C@@H](COC[C@@H](O)CN2Cc2cccc(Cl)c2)O1)N1CCOCC1 | nt | nt | nt | nt | -1 | nt | nt | nt | nt | nt | nt | nt
COc1cccc(N(C(=O)c2cccs2)c2nc3ccccc3s2)c1 | 3 | 65 | 6 | 0 | 59* | nt | 1.4 | 0.97 | 2.9 | -1 | -10 | -13
Cc1ccc(Nc2ncnc3sc(C)c(C)c23)cc1 | 3 | 41 | -20 | -6 | 59* | nt | 1.2 | 0.92 | 1.4 | -2 | -12 | -3
CC(=O)N(C)c1nc(-c2ccc(Cl)cc2)cs1 | -3 | 57 | 25 | -7 | 74* | nt | 1.2 | 0.92 | 1.3 | -10 | -7 | -4
CCCNC(=O)Nc1ccc2c(c1)OC[C@H](C)N(Cc1ccccn1)C[C@@H](C)[C@@H](OC)CN(C)C2=O | nt | nt | nt | nt | 1 | nt | nt | nt | nt | nt | nt | nt
O=C(c1cccs1)N(C(=O)c1cccs1)c1ccc(Br)cn1 | -2 | 30 | -23 | -5 | 65* | 56* | 0.73 | 0.97 | 1.6 | -9 | -37 | -6
O=c1cc(-c2ccccc2Cl)oc2cccc(O)c12 | -3 | -4 | -16 | -11 | 28 | 6 | nt | nt | nt | nt | nt | nt
COc1ccc(Cl)cc1-c1nc(SCC(=O)N(C)C)n[nH]1 | 6 | 4 | -16 | -1 | nt | 1 | nt | nt | nt | nt | nt | nt
COc1ccc(OC)c(NC(=O)COC(=O)c2cc3c(s2)CCC3)c1 | 76 | 3 | 22 | 34 | nt | nt | nt | nt | nt | nt | nt | nt
CCOC(=O)c1sc(Nc2ccc(F)cc2)nc1C | 2 | 25 | 23 | -11 | nt | -5 | nt | nt | nt | nt | nt | nt
CCNC(=O)[C@H]1[C@H](CO)[C@H]2Cn3c(ccc(-c4ccc(F)cc4)c3=O)[C@@H]1N2C | nt | nt | nt | nt | -11 | nt | nt | nt | nt | nt | nt | nt
CN(C)S(=O)(=O)c1ccc(C(=O)Nc2ccc3c(c2)CCC3)cc1 | -2 | 47 | 37 | -11 | 75* | 22 | 1 | 0.94 | 1.7 | -2 | -43 | -14
CN(C)c1ccc(C=Cc2nccc3ccccc23)cc1 | nt | nt | nt | nt | 70* | 3 | 1.5 | 1.1 | 4.2 | -48 | -75* | -63*
CN(Cc1nccn1C)C(=O)c1ccc2nc(Cc3ccccc3F)oc2c1 | -1 | 63 | 24 | -5 | 65* | 15 | 0.78 | 0.85 | 1.5 | -16 | -47 | -26
COc1ccc(NC(=O)Nc2ccc3c(c2)C(=O)N([C@@H](C)CO)C[C@H](C)[C@H](CN(C)C(=O)Cc2ccccc2)OCCCC[C@H](C)O3)cc1 | nt | nt | nt | nt | 5 | nt | nt | nt | nt | nt | nt | nt
COc1cc2[nH]c(C(=O)N3CCc4ccccc43)cc2c(OC)c1OC | -3 | 43 | nt | -7 | 58* | 19 | 0.94 | 1.1 | 2.1 | 4 | 1 | -4
O=C(CC(=O)c1ccccc1)c1ccccc1 | nt | 46 | nt | nt | 86* | 1 | 1.3 | 0.82 | 1.8 | -5 | -18 | -3
O=C(COc1ccc(/C=N/NC(=O)c2cc3ccccc3o2)cc1Br)Nc1ccccc1 | 7 | -93 | -1 | 34 | ? | nt | 0.86 | ? | 5.1 | -121* | -75* | -121*
Cc1noc(C)c1S(=O)(=O)Nc1ccc2c(c1)CC(=O)N([C@H](C)CO)C[C@@H](C)[C@@H](CN(C)CC1CC1)O2 | nt | nt | nt | nt | -1 | nt | nt | nt | nt | nt | nt | nt
Cc1cc(F)ccc1-c1cc(C(=O)Nc2ccc(F)cc2)[nH]n1 | nt | nt | nt | nt | 71* | 1 | 1.2 | 0.89 | 1.7 | -7 | 3 | -7
CO[C@H]1CN(C)C(=O)c2ccc(NC(=O)NC(C)C)cc2OC[C@H](C)N(Cc2ccc(-c3ccccn3)cc2)C[C@H]1C | nt | nt | nt | nt | 3 | nt | nt | nt | nt | nt | nt | nt
Cn1c(COc2ccccc2)nc2ccccc21 | -6 | nt | -75 | -2 | 57* | 42* | 1 | 0.89 | 1.5 | -20 | -23 | -21
CCc1cc2cc(C(=O)Nc3ccccc3F)sc2s1 | 2 | 52 | -23 | -2 | 18 | -1 | nt | nt | nt | nt | nt | nt
O=C(NC1CCCCC1)c1ccc2ccccc2c1O | nt | nt | nt | nt | 83* | 0 | 1.1 | 0.73* | 1.9 | -13 | 9 | -50*
CCC1(c2ccccc2)NC(=O)N(CC(=O)Nc2ccc(S(=O)(=O)N3CC(C)CC(C)C3)cc2)C1=O (stereo not drawn) | 2 | 0 | nt | -4 | nt | 0 | nt | nt | nt | nt | nt | nt
O=C(CCCc1ccccn1)c1ccc(-c2ccccc2)cc1 | nt | ? | nt | nt | 55* | -3 | 1.2 | ? | 1.8 | -5 | -14 | -6

Screens: PubChem, several laboratories
